In PubChem BioAssay (NCI):
About 83,000 compounds went through this panel and 20% of them were active in at least one assay; those are over-represented in the sample as a whole.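 How to read the values: 0–100, growth inhibition (40 = 60% inhibited); 0, no net growth; -100 to 0, cell death (-40 = 40% of starting cells died; -100 = all dead).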 A number with no mark means an inactive call. Active and inactive are the calls of the source. How the source made its calls: active means growth percent below 10; inactive means the rest.

Assays:
Experiment in all cases: NCI-60 one-dose screen, 48 h (100 = growth as untreated, 0 = no growth, -100 = all killed)
Details in all cases: 10 µM unless noted
DU-145 prostate = system: DU-145 prostate
K-562 leukemia = system: K-562 leukemia
MALME-3M melanoma = system: MALME-3M melanoma
MDA-MB-231 breast = system: MDA-MB-231 breast
RXF 393 renal = system: RXF 393 renal
SF-268 CNS = system: SF-268 CNS
SF-295 CNS = system: SF-295 CNS
SF-539 CNS = system: SF-539 CNS
UACC-257 melanoma = system: UACC-257 melanoma
M14 melanoma = system: M14 melanoma

SMILES	growth (DU-145 prostate)	growth (K-562 leukemia)	growth (MALME-3M melanoma)	growth (MDA-MB-231 breast)	growth (RXF 393 renal)	growth (SF-268 CNS)	growth (SF-295 CNS)	growth (SF-539 CNS)	growth (UACC-257 melanoma)	growth (M14 melanoma)
CCN(CC)c1ccc(/C=N/NC(=O)c2ccc(NS(C)(=O)=O)cc2)cc1	37.9%	14.8%	15.5%	43.2%	12.3%	32%	11.4%	18.6%	-4.47% (active)	0.0523% (active)
O=C(COc1ccc(/C=C2\C(=O)Nc3ccc(Cl)cc32)cc1)Nc1ccc(Cl)cc1	53.7%	28.2%	81.2%	76.6%	75.4%	51.1%	59.2%	75.3%	82.5%	7.47% (active)
CN1CCN(c2ccc(Nc3nc(NCCCNS(=O)(=O)c4ccc(Cl)cc4)c4sccc4n3)cc2)CC1	30.8%	12.5%	-88.4% (active)	9.29% (active)	-76.7% (active)	5.08% (active)	-68.5% (active)	-85.3% (active)	-80.2% (active)	-60.4% (active)
C=CCSC1=NC2C(N(CC)C(=O)N2CC)N1/N=C/C=C/c1ccccc1OC (stereo not given)	92.2%	28%	72.2%	82.5%	79.3%	89.2%	58.5%	78.1%	83%	72.6%
COc1cc(/C=N\NC(=O)c2ccc3nc(-c4ccc(Br)cc4)[nH]c3c2)cc(OC)c1OC	65.6%	22.5%	23.4%	101%	9.72% (active)	51.7%	32.5%	32.6%	33.1%	38.3%
O=C(N/N=C\c1ccc(F)cc1)c1ccc2nc(-c3ccc(Br)cc3)[nH]c2c1	-22.1% (active)	19.9%	-49.9% (active)	60.6%	-12.3% (active)	44.8%	39.4%	10.9%	74.5%	18.8%
CC(=O)OCCCCN1C=C/C(=C\C(=O)n2ccc3ccccc32)c2ccccc21	109%	90.6%	106%	86.6%	115%	103%	103%	100%	112%	101%
COc1cc(/C=C2/C(=O)Nc3ccc(Cl)cc32)ccc1OCc1ccc(Cl)cc1	89.5%	88.6%	82.3%	86.9%	93.4%	90.2%	97.7%	92.2%	102%	96.4%
O=C(/C=C/c1cccc(Br)c1)c1cccc(OCCCCOc2cccc(C(=O)/C=C/c3cccc(Br)c3)c2)c1	109%	90.1%	98%	101%	105%	99.9%	107%	104%	109%	93.9%
Cc1cc(=O)[nH]c(O)c1C#N	108%	99.2%	105%	98.2%	114%	103%	102%	97%	100%	94.4%
O=S(=O)(Oc1ccc(-c2cn3ccsc3n2)cc1)c1cccc(C(F)(F)F)c1	103%	96.9%	91.3%	101%	100%	110%	98.3%	101%	99.6%	101%
O=C(CN1CCN(c2cc(=O)[nH]c3ccc(F)cc23)CC1)N(c1ccccc1)c1ccccc1	107%	94.9%	100%	98.1%	103%	99.8%	107%	101%	106%	105%
CN1CCN(c2ccc(Nc3nc(NCCCNS(=O)(=O)c4ccc(C(F)(F)F)cc4)c4sccc4n3)cc2)CC1	-8.78% (active)	5.24% (active)	-87.8% (active)	-60.1% (active)	-87% (active)	-53.3% (active)	-74.6% (active)	-92.6% (active)	-91.7% (active)	-80.5% (active)
O=C(CSc1nnc(-c2cccs2)n1-c1ccccc1)Nc1ccccc1	83.3%	49.6%	35.2%	76.4%	59.8%	60%	90.1%	60.7%	85.4%	88.2%
CN1CCN(Cc2ccc(NC(=O)c3cncc(C#Cc4cnc5ccc(OC6CCOCC6)nn45)c3)cc2C(F)(F)F)CC1	-89.5% (active)	-0.118% (active)	-87.5% (active)	-59.9% (active)	-80.9% (active)	-58.4% (active)	-97% (active)	-92.8% (active)	-72.3% (active)	-91.2% (active)
Cn1cc(-c2nnc(N)nc2-c2c[nH]c3ccc(F)cc23)c2cc(Br)ccc21	37.8%	6.36% (active)	41.7%	47.3%	-12.7% (active)	39.7%	9.61% (active)	7.43% (active)	50.9%	-6.09% (active)
CCCCSC1=C(Cl)CN(c2ccccc2)C1=O	104%	91.6%	94.6%	98.2%	109%	106%	98.8%	97.3%	101%	103%
O=C1CSC(c2cn(-c3ccccc3)nc2-c2ccc(Cl)cc2)N1c1ccccc1 (stereo not given)	115%	109%	115%	107%	126%	109%	99.5%	99%	102%	99.3%
O=C1[C@H]2Cc3c([nH]c4ccccc34)[C@H](c3ccc(Cl)cc3)N2C(=O)CN1C1CCN(CC2CCCCC2)CC1	74.6%	6.81% (active)	45.8%	87%	45.8%	60.2%	97.4%	66.2%	75.1%	-56% (active)
O=C(COc1ccc(/C=C2\C(=O)Nc3ccc(F)cc32)cc1)Nc1ccccc1	104%	89.6%	102%	104%	120%	95.1%	105%	93.8%	104%	94.4%
CCOC(=O)c1ccc(NC2=CC(=O)C(C)=C(C)C2=O)cc1	109%	61.6%	97.1%	75.2%	93.2%	85.6%	52.1%	99.2%	84.1%	89.7%
COc1ccc(C2C(C#N)=C(/N=C/c3ccc(Cl)cc3)Oc3c2sc2c(C)cccc32)cc1 (stereo not given)	26.1%	9.73% (active)	50.2%	33.9%	-5.77% (active)	52.9%	8.79% (active)	1.34% (active)	70.9%	0.955% (active)
CN(C)S(=O)(=O)c1ccc(-c2nc(C(Cl)Cl)nc3cc(-c4ccccc4)nn23)cc1	79.2%	52.2%	15.3%	48.8%	84.4%	88.2%	86.7%	77.8%	105%	74%
CCOC(=O)c1cccc(NC2=C(Cl)C(=O)C(C)=C(C)C2=O)c1	104%	0.169% (active)	104%	28%	102%	92.8%	102%	95.8%	93.3%	100%
COc1ccc2[nH]cc(-c3nc(N)nnc3-c3cn(C)c4ccc(Br)cc34)c2c1	48.8%	5.19% (active)	42.2%	48.1%	5.35% (active)	39.4%	20.1%	18.1%	46.8%	5.3% (active)
NC1=NC2(CCCC2)N(c2ccc(S(=O)(=O)Nc3nccs3)cc2)C(N)=N1	111%	96.5%	101%	100%	104%	105%	104%	95%	101%	108%
N#Cc1c(-c2cccs2)cc(-c2cnccn2)nc1SCC(=O)N/N=C/c1ccccc1	14%	46.5%	4.87% (active)	46.5%	-16.4% (active)	56.4%	60.9%	56.1%	68.2%	37%
